Laboratory results: PubChem BioAssay
The source made the active and inactive calls.

Assays:
[1] = small molecules captured by biotinylated probe aFSTL3 – biochemical, small-molecule microarray, fluorescence 635/667, stem cell growth factor project, primary screen (AID 1064); conditions: higher = more signal;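 note: measures binding of the biotinylated anti-FSTL3 antibody to printed compounds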
[2] = binders from COS7 lysate, DM2A8 probe, primary screen, torsin A project, cell lysate, small-molecule microarray, fluorescence 635/667 (AID 1065); conditions: higher = more signal, COS7 lysate expressing mutant human TOR1A
[3] = small molecules captured by biotinylated probe aFGF2 – biochemical, small-molecule microarray, fluorescence 635/667, stem cell growth factor project, primary screen (AID 1067); conditions: higher = more signal;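 note: measures binding of biotinylated aFGF2 protein to printed compounds on slides; z-score merges feature fluorescence and signal-to-noise across triplicate slides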
[4] = small molecules captured by biotinylated probe aFGF10 – biochemical, small-molecule microarray, fluorescence 635/667, stem cell growth factor project, primary screen (AID 1071); conditions: higher = more signal;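 note: score merges 667 nm spot intensity and signal to noise from triplicate slides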
[5] = target: Neurogenic locus notch homolog protein 2 (Homo sapiens) (UniProt Q04721); assay: small molecules binding Notch2 protein – biochemical, small-molecule microarray, 635 nm fluorescence, stem cell growth factors, primary screen (AID 1073); conditions: higher = more signal
Neurogenic locus notch homolog protein 2 (Homo sapiens), sequence (Q04721 whole entry, looked up, canonical isoform): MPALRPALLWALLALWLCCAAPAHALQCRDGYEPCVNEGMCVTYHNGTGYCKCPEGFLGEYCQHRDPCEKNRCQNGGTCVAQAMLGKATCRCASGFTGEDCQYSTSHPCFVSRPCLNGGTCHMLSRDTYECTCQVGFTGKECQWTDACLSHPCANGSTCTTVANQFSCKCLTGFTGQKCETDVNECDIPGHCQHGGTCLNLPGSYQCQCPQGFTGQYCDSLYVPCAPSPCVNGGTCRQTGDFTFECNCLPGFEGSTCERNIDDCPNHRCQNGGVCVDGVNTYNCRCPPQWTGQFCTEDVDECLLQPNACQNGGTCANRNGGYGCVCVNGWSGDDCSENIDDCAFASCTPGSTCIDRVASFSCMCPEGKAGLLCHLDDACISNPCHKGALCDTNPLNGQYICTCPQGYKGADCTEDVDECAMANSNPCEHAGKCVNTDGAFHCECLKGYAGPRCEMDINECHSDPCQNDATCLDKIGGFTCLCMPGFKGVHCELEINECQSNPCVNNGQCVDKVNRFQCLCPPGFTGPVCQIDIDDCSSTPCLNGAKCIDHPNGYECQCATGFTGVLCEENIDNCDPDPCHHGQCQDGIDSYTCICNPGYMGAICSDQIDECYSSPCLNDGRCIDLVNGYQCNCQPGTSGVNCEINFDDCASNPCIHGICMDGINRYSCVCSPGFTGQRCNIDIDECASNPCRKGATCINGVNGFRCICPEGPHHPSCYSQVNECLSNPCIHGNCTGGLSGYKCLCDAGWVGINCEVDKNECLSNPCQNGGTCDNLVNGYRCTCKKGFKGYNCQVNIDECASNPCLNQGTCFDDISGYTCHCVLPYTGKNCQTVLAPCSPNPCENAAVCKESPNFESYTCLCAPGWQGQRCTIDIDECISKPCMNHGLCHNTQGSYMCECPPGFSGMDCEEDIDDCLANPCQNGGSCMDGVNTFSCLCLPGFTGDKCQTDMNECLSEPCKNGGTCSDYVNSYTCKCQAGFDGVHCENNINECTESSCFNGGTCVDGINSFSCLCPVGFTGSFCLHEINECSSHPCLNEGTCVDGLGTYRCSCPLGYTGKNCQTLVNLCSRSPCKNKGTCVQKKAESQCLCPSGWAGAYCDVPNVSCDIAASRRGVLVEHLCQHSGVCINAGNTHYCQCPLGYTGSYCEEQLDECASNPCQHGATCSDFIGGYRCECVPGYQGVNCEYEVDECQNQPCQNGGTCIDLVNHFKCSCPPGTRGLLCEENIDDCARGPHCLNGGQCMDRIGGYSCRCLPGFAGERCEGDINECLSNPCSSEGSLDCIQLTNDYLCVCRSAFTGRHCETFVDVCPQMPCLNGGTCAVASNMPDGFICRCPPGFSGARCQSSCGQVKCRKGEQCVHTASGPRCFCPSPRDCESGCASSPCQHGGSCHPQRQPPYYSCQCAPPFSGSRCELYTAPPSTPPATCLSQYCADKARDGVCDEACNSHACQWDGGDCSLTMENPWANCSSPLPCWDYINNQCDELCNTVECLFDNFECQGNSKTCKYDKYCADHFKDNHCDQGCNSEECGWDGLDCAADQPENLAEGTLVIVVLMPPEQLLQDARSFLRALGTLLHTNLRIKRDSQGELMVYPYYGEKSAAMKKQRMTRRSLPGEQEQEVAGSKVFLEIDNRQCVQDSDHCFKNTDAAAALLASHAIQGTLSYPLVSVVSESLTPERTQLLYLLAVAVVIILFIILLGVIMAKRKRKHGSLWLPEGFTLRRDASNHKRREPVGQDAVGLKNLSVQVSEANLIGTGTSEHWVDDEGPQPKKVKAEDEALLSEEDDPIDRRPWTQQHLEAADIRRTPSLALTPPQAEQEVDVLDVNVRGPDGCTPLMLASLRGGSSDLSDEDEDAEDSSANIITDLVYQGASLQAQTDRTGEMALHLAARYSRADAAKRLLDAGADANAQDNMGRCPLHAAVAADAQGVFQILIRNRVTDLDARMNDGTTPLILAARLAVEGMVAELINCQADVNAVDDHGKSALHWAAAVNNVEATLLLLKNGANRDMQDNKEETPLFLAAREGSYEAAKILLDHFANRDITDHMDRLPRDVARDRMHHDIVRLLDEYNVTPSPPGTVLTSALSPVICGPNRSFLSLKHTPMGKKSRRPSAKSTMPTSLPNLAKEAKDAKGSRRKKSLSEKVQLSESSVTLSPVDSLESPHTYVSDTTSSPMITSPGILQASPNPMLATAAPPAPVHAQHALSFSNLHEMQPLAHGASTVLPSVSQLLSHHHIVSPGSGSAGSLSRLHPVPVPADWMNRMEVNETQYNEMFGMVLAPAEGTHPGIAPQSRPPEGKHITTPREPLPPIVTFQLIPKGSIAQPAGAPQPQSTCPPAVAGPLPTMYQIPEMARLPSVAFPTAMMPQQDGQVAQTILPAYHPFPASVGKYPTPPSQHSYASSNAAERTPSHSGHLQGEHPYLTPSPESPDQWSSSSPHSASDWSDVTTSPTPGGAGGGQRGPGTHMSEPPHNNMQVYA

[6] = target: Pro-neuregulin-1, membrane-bound isoform (Homo sapiens) (UniProt Q02297); assay: small molecules binding neuregulin-1 protein – biochemical, small-molecule microarray, fluorescence 635/667, psychiatric disease protein project, primary screen (AID 1075); conditions: NRG1 binding, 635 nm fluorescence, higher = more signal;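 note: score combines 667 nm spot fluorescence with signal to noise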
Pro-neuregulin-1, membrane-bound isoform (Homo sapiens), sequence (Q02297 whole entry, looked up, the tested form may be a part, canonical isoform): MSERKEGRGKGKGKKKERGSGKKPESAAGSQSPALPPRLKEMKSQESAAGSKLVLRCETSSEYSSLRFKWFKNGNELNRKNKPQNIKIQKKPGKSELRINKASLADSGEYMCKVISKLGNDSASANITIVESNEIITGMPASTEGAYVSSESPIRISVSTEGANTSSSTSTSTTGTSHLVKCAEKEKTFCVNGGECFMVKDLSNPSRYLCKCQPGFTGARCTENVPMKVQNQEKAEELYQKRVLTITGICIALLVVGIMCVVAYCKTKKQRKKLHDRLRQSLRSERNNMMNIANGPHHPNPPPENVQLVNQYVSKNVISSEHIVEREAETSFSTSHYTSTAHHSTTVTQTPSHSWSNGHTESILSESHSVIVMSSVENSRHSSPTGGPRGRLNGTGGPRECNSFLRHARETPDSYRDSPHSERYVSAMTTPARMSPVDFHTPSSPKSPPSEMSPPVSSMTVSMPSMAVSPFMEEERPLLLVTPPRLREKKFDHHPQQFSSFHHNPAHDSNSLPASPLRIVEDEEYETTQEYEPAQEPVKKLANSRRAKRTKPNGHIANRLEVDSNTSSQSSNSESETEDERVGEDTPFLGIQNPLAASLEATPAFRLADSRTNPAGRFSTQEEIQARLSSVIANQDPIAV

[7] = system: Neuregulin-1 EGF-like domain; assay: small molecules binding NRG1 EGF domain – biochemical, small-molecule microarray, 635 nm fluorescence, primary screen (AID 1081); conditions: higher = more signal;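 note: binding of the protein to compounds printed on small-molecule microarray slides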
[8] = FRG1 expression reporter modulators in myotubes – cell-based, C2C12 myotubes, firefly/Renilla luciferase, luminescence, FRG1 inhibition for FSHD, primary screen (AID 1084); conditions: FRG1 promoter luciferase, higher = more signal, called active from +8 up or from −8 down
[9] = small molecules captured by biotinylated probe aFST – biochemical, small-molecule microarray, fluorescence 635/667, stem cell growth factor project, primary screen (AID 1086); conditions: higher = more signal;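 note: score merges 667 nm fluorescence with signal-to-noise of each printed compound spot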
[10] = binders of probe aHhip on microarray, primary screen, stem cell growth factor project, biochemical, small-molecule microarray, fluorescence 635/667 (AID 1087); conditions: higher = more signal;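 note: score merges spot fluorescence at 667nm with spot signal to noise ratio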

| SMILES | composite z-score [1] | composite z-score [2] | composite z-score [3] | composite z-score [4] | composite z-score [5] | composite z-score [6] | composite z-score [7] | z-score [8] | composite z-score [9] | composite z-score [10] |
| --- | --- | --- | --- | --- | --- | --- | --- | --- | --- | --- |
| O=C(N1CCOCC1)[C@]1(CCS(=O)(=O)c2ccccc2)N=C(c2ccc(OCCCO)cc2)O[C@@H]1c1ccccc1 | 0.217 | 2.19 | -0.0667 | 0.479 | 1.22 | 1.94 | 1.3 | -1.49 (inactive) | 1.31 | -0.0994 |
| O=C1O[C@H](c2ccccc2)[C@H](c2ccccc2)N2[C@H]1[C@@H](C(=O)N1CCN(c3ncccn3)CC1)[C@]1(C(=O)Nc3ccc(C#CC4(O)CCCCCC4)cc31)[C@H]2c1ccc(O)cc1 | 0.406 | 2.01 | -0.0125 | 1.04 | 0.607 | 1.54 | 1.28 | 0.0132 (inactive) | 0.0718 | -0.0645 |
| CCOC(=O)C[C@H]1[C@H](OC(=O)c2ccccc2-c2ccccc2)[C@@H](NC(=O)CC(C)C)c2cc(OCCCO)ccc2N1C(=O)c1ccccc1 | -0.565 | 0.115 | -0.0632 | 0.351 | 0.527 | 0.092 | 0.606 | 0.077 (inactive) | 0.324 | -0.137 |
| COC(=O)c1c2oc(c1C(=O)OC)C(=O)N[C@H](Cc1ccccc1)Cn1cc(nn1)C1(CCCCC1)NC(=O)N[C@H](CO)CC2 | -0.194 | 0.112 | -0.0561 | 0.399 | -0.0222 | 0.657 | 0.647 | -1.12 (inactive) | -0.259 | -0.0102 |
| O=C1N(Cc2ccccc2)Cc2ccccc2C[C@@]12COC(c1ccc(OCCCO)cc1)=N2 | 1.18 | 0.455 | -0.0428 | -0.0784 | -0.0568 | 0.605 | 1.21 | -1.58 (inactive) | 0.419 | 0.369 |
| CC(C)c1ccc(NN2C(C(O)c3ccccc3)C=CC3C(=O)N(c4ccccc4)C(=O)C32)cc1 (stereo not given) | 0.744 | 0.141 | 0.117 | 0.885 | 1.42 | 0.905 | 0.793 | 1.47 (inactive) | 1.13 | -0.265 |
| CCCC1(C(=O)OC)C=C2C(=C(C(C)C)C(=O)C2C)CN1 (stereo not given) | 0.578 | -0.241 | -0.133 | -0.397 | -0.052 | 0.688 | -0.15 | 1.89 (inactive) | -0.0967 | -0.0645 |
| C=CC[C@]1(C(=O)NCCN2CCOCC2)N=C(c2ccc(OCCCO)cc2)O[C@H]1c1ccccc1 | -0.038 | 0.422 | -0.0691 | 0.571 | 0.862 | 0.0304 | 1.25 | 1.37 (inactive) | 1.18 | -0.479 |
| CC1C2C(CCCO)=CC(C3C(=O)N(C)C(=O)C23)N1Cc1cccc(OC(F)(F)F)c1 (stereo not given) | -0.0014 | 0.289 | 0.0653 | 0.647 | 0.929 | 2.04 | 1.37 | 0.0511 (inactive) | 0.155 | 0.289 |
| [N-]=[N+]=Nc1ccccc1C[C@@]1(C(=O)NCC(O)CO)N=C(c2ccc(OCCCO)cc2)O[C@@H]1c1ccccc1N=[N+]=[N-] (stereo not given in full) | -0.175 | 0.045 | 0.285 | 0.311 | 0.194 | 1.62 | 0.848 | -0.858 (inactive) | 0.941 | -0.134 |
| C=CCOC(=O)[C@H]1[C@@H]2C(=O)O[C@@H](c3ccccc3)[C@@H](c3ccccc3)N2[C@@H](c2ccc(OCCOC(=O)[C@H]3C[C@H]4C(=O)NCC(=O)N4[C@H]3c3cccc(OCCO)c3)cc2)[C@]12C(=O)Nc1ccc(I)cc12 | -0.365 | 0.469 | -0.045 | 0.589 | 0.81 | 0.388 | 1.3 | -0.18 (inactive) | 0.557 | 0.28 |
| C=C(COC)C(=O)CC[C@H](OC(C)=O)c1ccccc1OCCO | -0.0661 | 0.697 | -0.167 | 0.484 | -0.987 | -0.493 | 0.355 | -0.0831 (inactive) | -0.215 | -0.0994 |
| O=C1NC(=O)C2C1C=CC(C(O)C1CCCCC1)N2Nc1ccccn1 (stereo not given) | -0.236 | 0.0046 | -0.0524 | 0.235 | 0.629 | 1.37 | 1.32 | 1.64 (inactive) | 0.265 | -0.374 |
| CCc1cccc(NC(=O)O[C@H]2[C@H](OC(=O)Nc3ccccc3-c3ccccc3)[C@H](OC(=O)Nc3ccccc3-c3ccccc3)[C@@H](OC)O[C@@H]2CO)c1 | -0.189 | 0.42 | 0.155 | 0.576 | 1.54 | 1.48 | 1.11 | -0.714 (inactive) | 1.14 | -0.214 |
| C=C(C(=O)CC[C@@H](OC(=O)c1cccnc1)c1cccc(OCCO)c1)C(C)C | -0.512 | -0.0785 | -0.167 | 0.684 | -0.0786 | -0.145 | -0.284 | 1.2 (inactive) | 0.267 | -0.236 |
| C=CCC(OC(C)=O)[C@@H]1[C@@H](N(Cc2ccc(-c3ccccc3)cc2)C(=O)Cc2ccc(OC)cc2)c2cc(OCCCO)ccc2N1C(=O)Cc1ccc(OC)cc1 (stereo not given in full) | 0.169 | 0.414 | -0.0363 | 0.479 | -0.076 | 0.851 | 0.0142 | -1.5 (inactive) | 0.195 | 0.411 |
| [N-]=[N+]=Nc1ccccc1C[C@]1(C(=O)N2CCCCC2)N=C(c2ccc(OCCCO)cc2)O[C@H]1c1ccccc1 | 0.484 | 0.593 | -0.0332 | 1.21 | 1.36 | 0.733 | 1.08 | -3.1 (inactive) | 0.933 | 0.154 |
| CC(C)C[C@@H]1NC(=O)[C@H]2C[C@@H](C(=O)O)[C@@H](c3cccc(OCCO)c3)N2C1=O | 0.885 | 1.76 | -0.083 | -0.0367 | -0.26 | 1.61 | 1.48 | 7.43 (inactive) | 0.108 | 0.129 |
| O=C1C2C=CC(C(O)C3CC=CCC3)N(Nc3ccc([N+](=O)[O-])cc3)C2C(=O)N1c1ccccc1 (stereo not given) | 1.47 | 1.28 | 0.428 | 1.14 | 1.54 | 1.61 | 1.26 | -1.06 (inactive) | 2.28 | 0.0729 |
| COC(=O)[C@@]1(Cc2ccccc2)[C@H]2c3cc(C(=O)N(C)C)n(Cc4nc5ccccc5[nH]4)c3C[C@H]2CN1C(=O)c1ccccc1 | 1.1 | 1.08 | 0.214 | 0.572 | 1.77 | 2.12 | 1.33 | -1.3 (inactive) | 1.37 | -0.315 |
| C=CCNC(=O)[C@@H]1[C@H]2C(=O)O[C@H](c3ccccc3)[C@H](c3ccccc3)N2[C@H](c2ccc(O)cc2)[C@@]12C(=O)Nc1ccc(C#CC3=CCCCC3)cc12 | -0.619 | 1.23 | -0.0639 | 1.1 | 0.87 | 1.15 | 1.06 | -0.231 (inactive) | -0.17 | -0.426 |
